# BAZ2B block = inhibitors of human BAZ2B bromodomain | AlphaScreen BAZ2B-H3K14Ac peptide displacement | Potency, µM (titrated, usually from 114 µM), inactives show at the top dose activity change, negative = inhibition, actives largely listed as inhibitors | Q9UIF8 | AID 504333 | 360,000 tested, 4.4% active; further: potency means the concentration at half of the fitted maximal effect; on the % scale 0 is the no-effect control and ±100 the full control effect; nearly all actives have a fitted effect of over 60% in size
#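 Inhibition is scored as reduced AlphaScreen emission. The BAZ2B/b-H3(5-23)K14Ac complex (50 nM each) in PBS pH 7.4, 0.01% Tween-20 meets compound (up to 110 uM) for 30 min at RT before bead addition.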
# JMJD2A Tudor inh = blocks the human JMJD2A Tudor domain; 390,000 tested, 4.4% active; Potency, µM (titrated, usually from 114 µM), for inactives: at the highest dose activity change, negative = inhibition, most hits filed as inhibitors; AlphaScreen JMJD2A-Tudor / H3K4me3 peptide binding; O75164; further: potency means the concentration at half of the fitted maximal effect; on the % scale 0 is the no-effect control and ±100 the full control effect; nearly all actives have a fitted effect of over 50% in size
# G9a inh = blocks human histone lysine methyltransferase G9a; 350,000 tested, 8.8% active; AID 504332; Q96KQ7; G9a H3K9 monomethylation, AlphaScreen, 2 h; Potency, µM (titrated, usually from 102 µM), inactives show at the highest dose activity, negative = inhibition, most hits filed as inhibitors; further: potency means the concentration at half of the fitted maximal effect; on the % scale 0 is the no-effect control and ±100 the full control effect; nearly all actives have a fitted effect of over 75% in size
#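 Using a bead-based AlphaScreen, monomethylated H3K9 product from 2 h room-temperature reactions (G9a 20 nM, peptide 500 nM, SAM 20 uM) was detected with 0.5 ug/mL rabbit anti-H3K9me1 antibody.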
# CtBP-E1A blk = CtBP/E1A binding inhibition; AlphaScreen GST-E1A/His-CtBP binding, 1536-well; active compounds read low; activity change, % (concentration not given with the values); 340,000 tested, 0.49% active; AID 651724; in the data active means activity change below about -65%; inconclusive means mostly about -30% to -63%; further: on the % scale 0 is the no-effect control and ±100 the full control effect
#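 AlphaScreen with 125 nM GST-E1A and 125 nM His-CtBP (5X stocks) in Tris pH 8.0, 300 mM NaCl, BSA, Tween 20, TCEP. Compounds preincubated 2 h at 37 deg C, then glutathione donor/nickel acceptor beads added for 1 h at 37 deg C in dark.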
# Six1-Eya2 blk = Six1/Eya2 interaction inhibition | Q15475+O00167 | AlphaScreen GST-Six1/His-Eya2 binding, biochemical; active compounds read low | activity change, % (concentration not given with the values) | 360,000 tested, 0.56% active; in the data active means activity change below about -65%; inconclusive means mostly about -30% to -63%; further: on the % scale 0 is the no-effect control and ±100 the full control effect
#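 AlphaScreen luminescence read after one hour at 37 °C in darkness. Pin-transferred compounds met GST-Six1 and His-Eya2 protein (5X stock 250 nM/500 nM) plus glutathione donor and Ni-chelate acceptor beads (5X, 50 ug/mL).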
# HP1b binding inh = HP1-beta chromodomain-methylated histone interaction inhibition; P83916; AlphaScreen HP1-beta / biotin-H3K9me3 peptide binding; Potency, µM (series often up to 114 µM), for the others: at the top dose activity change, negative = inhibition, usual class: inhibitors; 390,000 tested, 0.56% active; further: potency means the concentration at half of the fitted maximal effect; nearly all actives have a fitted effect of over 70% in size
#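 Compound inhibition of the preformed complex between 50 nM HP1-beta and 50 nM biotinylated H3K9me3 peptide was read by AlphaScreen. Buffer was PBS pH 7.4 with 0.01% Tween-20. Incubations ran 30 min at room temperature, with 10 ug/mL donor/acceptor beads.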
# An asterisk follows results filed as active; u = inconclusive; x = not tested or not shown; ! = repeats disagree; [ ] = another dose, or the depositor's remark. Rows were chosen to be rich in hits. Some 10% of all compounds tested hit in one or more screens of this group. Unless noted, the call rests on the fitted dose curve; in most records, active means well fitted inhibition curve with a large enough effect; inconclusive means small, poorly fitted or top-dose-only effect; inactive means no such curve, though single readings can be large or run the other way.
SMILES,BAZ2B block,JMJD2A Tudor inh,G9a inh,CtBP-E1A blk,Six1-Eya2 blk,HP1b binding inh
CCCCn1cnc2cc(NCc3ccccc3Cl)ccc21,35µM*,40µM*,14µM*,x,x,u
NNc1nc2ccccc2nc1C(F)(F)F,-15%,8%[11.4 µM],8.9µM*,x,0,-8%
CCOC(=O)c1cccc(NC(=O)CSc2cc(=O)n(C)c3ccccc23)c1,x,-18%,1%[59 µM],x,x,3%
O=C(C[n+]1ccc(C(=O)N/N=C/c2ccc(Cl)cc2Cl)cc1)c1ccccc1,-9%,u,50µM*,6,-11,22%
COc1ccc(/C=N/NC(=O)c2ccc(=O)n(C)c2)cc1OC,-23%,6%,-31%,-2,-9,33%
O=C(CN1CCN(C(c2ccccc2)c2ccccc2)CC1)N1CCOCC1,50µM*,18µM*,8.9µM*,14,1,18%
Cn1cccc1Cc1nnc(SCC(=O)N2CCCC2)n1CCc1ccccc1,u,-26%,u,0,-2,12%
Cc1n[nH]c(=O)c2c(NC(=O)COC(=O)COc3cccc(Br)c3)oc(C)c12,0%,-13%,18µM*,2,-1,55%
OC(CN1CCN(Cc2ccccc2)CC1)c1ccc(F)cc1 (configuration not stated),-25%,-33%,u,7,-1,54%
Cn1c(=O)c(C(=O)COC(=O)c2cc(-c3ccco3)nc3ccccc23)c(N)n(Cc2ccccc2)c1=O,45µM*,x,8.9µM*,x,x,x
CC(=O)Nc1cccc(S(=O)(=O)N2CCCN(S(=O)(=O)c3ccc4c(c3)OCCO4)CC2)c1,x,-16%,x,x,x,x
O=C(Nc1ccc2oc(=O)ccc2c1)c1ccc(-c2cccc([N+](=O)[O-])c2)o1,35µM*,-32%,u,-7,u,-1%
CSc1nc(NS(=O)(=O)c2cc(Br)ccc2Br)cc(=O)[nH]1,-5%,-21%,56µM*,-6,-3,-16%
COc1ccc2c(c1)NC(c1cc(Cl)cc(Cl)c1O)c1cccn1-2 (configuration not stated),-10%,-16%,u,-11,-15,26%
COc1ccc(C)cc1NC(=O)CCS(=O)(=O)c1cc2c3c(c1)CCN3C(=O)CC2,-16%,32µM*,8.9µM*,x,x,71µM*
COC(=O)C1CCN(CC(=O)Nc2cc(C)c3c(=O)oc4ccccc4c3n2)CC1,-11%,-12%,-22%[59 µM],x,x,15%
Cc1ccc2c(=O)cc(C(=O)Nc3ccc(S(=O)(=O)N(C)Cc4ccccc4)cc3)oc2c1,-2%,-10%,4%[59 µM],x,x,11%
C/C(=N\NC(=O)c1ccc(CN2CCc3ccccc3C2)cc1)c1ccccc1O,2.8µM*,u,18%,-22,-26,25%
O=S(=O)(Nc1cccc(-c2ccc(N3CCOCC3)nn2)c1)c1ccccc1C(F)(F)F,-3%,-25%,-6%[59 µM],x,x,21%[57 µM]
CCc1ccccc1NC(=O)CN1C(=O)CCn2nc(-c3cccn3C)cc21,-36%,-35%,-28%[59 µM],x,x,4%[57 µM]
O=C(NNC(=S)Nc1ccccc1Cl)c1ccccc1Br,-14%,-22%,40µM*,6,-3,12%
CN(Cc1ccccc1)C(=O)c1cccc(N2C(=O)C3CC=CCC3C2=O)c1 (configuration not stated),1%,4%,-7%[2.33 µM],3,0,50%
Nc1nc(NC(=O)c2ccccc2)nn1-c1ccccc1,u,-9%,15%,x,-1,61%
CSc1nc(-c2ccco2)nn1S(=O)(=O)c1ccccc1,u,x,20µM*,x,x,x
C=CCn1c(SCC(=O)N2CCOCC2)nc2scc(-c3ccco3)c2c1=O,u,28µM*,u,-26,-15,-23%
SMILES,BAZ2B block,JMJD2A Tudor inh,G9a inh,CtBP-E1A blk,Six1-Eya2 blk,HP1b binding inh
CSCC[C@H](NC(=O)[C@@H]1Cc2ccccc2CN1)C(=O)NC(C)c1ccccc1 (some centres not stated),-28%,u,22µM*,2,1,21%
CC1=C(C(=O)NCc2ccc(Cl)cc2)C2(CCCCCC2)OC1=O,2%,-15%,0%[59 µM],x,x,20%
CCSc1nnc(NC(=O)CSc2nccn2-c2cccc(C)c2C)s1,u,25µM*,u,-2,-15,u
CCN(C(=O)c1cc2c(=O)oc3ccc(C)cc3c2s1)c1ccccc1C,-18%,8%,8%[59 µM],x,x,49%
CC(=O)N1CCCc2cc(S(=O)(=O)N3CCCC(C(=O)N4CCN(c5ccccc5)CC4)C3)ccc21 (configuration not stated),2%[57.1 µM],-7%,u,-9,-4,12%
O=C(NNC1=NS(=O)(=O)c2ccccc21)c1ccc(Cl)cc1,-6%,-11%,-46%,x,1,32%
COc1ccccc1NC(c1cccnc1)c1ccc2cccnc2c1O (configuration not stated),14µM*,22µM*,1.4µM*,-78*,-79*,u
O=C(NCc1ccccn1)C1(C(F)(F)F)C/C(=C\Cc2ccccc2)CCCO1 (configuration not stated),x,32µM*,x,x,x,-12%
Cc1ccc(NC(=O)CSc2ccc(-c3sc(-c4ccccc4)nc3C)nn2)cc1F,0%,12%,10%[59 µM],x,x,60%
O=C1CCC2(CC1)NC(=O)N(c1ccccc1)N2,-11%,-6%[11.4 µM],7.1µM*,x,-3,37%
O=S(=O)(O)c1ccc(O)c2cc(Nc3ccccc3)ccc12,x,2.8µM*,x,-29,-73*,2µM*
COc1ccc(CC(=O)Nc2ccc(S(=O)(=O)NCC3CCCO3)cc2)cc1 (configuration not stated),7%,-13%,10µM*,10,1,-7%
Cc1ccc(-c2nc(N)sc2-c2ccc(C)cc2)cc1,u,u,50µM*,-9,-2,-21%
Cn1nc(C(=O)Nc2ccc(S(=O)(=O)N3CCCCC3)cc2)c2ccccc2c1=O,-27%,-19%,u,0,-2,14%
CCN(C(=O)CSc1nnc(-c2ccc(C)cc2)n1N)c1c(N)n(Cc2ccccc2)c(=O)[nH]c1=O,11%,-19%,u,14,-9,24%
Cc1ccc(NC(=O)c2cnc(N3CCCCC3)c3ccccc23)c(C)c1,2%,-3%,8%[59 µM],x,x,26%[57 µM]
CC(c1n[nH]c(=S)n1Cc1ccccc1)N(C)C (configuration not stated),-8%,u,10µM*,10,1,-12%
CCOc1ccc(NC(=O)CCNS(=O)(=O)c2ccc3c(c2)CC(C)N3C(C)=O)cc1 (configuration not stated),-14%,25µM*,9%[59 µM],1,0,15%
O=[N+]([O-])c1ccc(CNc2ccc(Cl)cc2)s1,35µM*,u,45µM*,-6,-3,u
